According to PubChem BioAssay (NCI):
Compounds without any hit were thinned out: in the full panel of roughly 83,000, 20% have a hit.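 Plates (96-well) were seeded with cells, treated with compound at one concentration, and incubated for 48 hours before percent growth was determined.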 Calls of active or inactive are those of the source. The calls were made as follows: active = growth percent below 10; inactive = the rest.

Columns and labels:
Experiment in all cases: NCI-60 one-dose screen, 48 h (100 = growth as untreated, 0 = no growth, -100 = all killed)
NCI-H226 lung = tested on: NCI-H226 lung
NCI-H322M lung = tested on: NCI-H322M lung
HOP-62 NSCLC = tested on: HOP-62 NSCLC
NCI-H460 lung = tested on: NCI-H460 lung
HOP-92 NSCLC = tested on: HOP-92 NSCLC
NCI-H522 lung = tested on: NCI-H522 lung
A549/ATCC NSCLC = tested on: A549/ATCC NSCLC
786-0 renal = tested on: 786-0 renal
COLO 205 colon = tested on: COLO 205 colon
DU-145 prostate = tested on: DU-145 prostate
MALME-3M melanoma = tested on: MALME-3M melanoma
MDA-MB-231 breast = tested on: MDA-MB-231 breast
RXF 393 renal = tested on: RXF 393 renal
SF-268 CNS = tested on: SF-268 CNS
SF-295 CNS = tested on: SF-295 CNS
SF-539 CNS = tested on: SF-539 CNS
UACC-257 melanoma = tested on: UACC-257 melanoma
M14 melanoma = tested on: M14 melanoma
K-562 leukemia = conditions: 10 µM unless noted

Measured: growth

CC/C(=C(/c1ccc(O)cc1)c1ccc(OCCN(C)C(=O)CCOCCNC(=O)Cc2ccc3c(c2)CN([C@@H]2CCC(=O)NC2=O)C3=O)cc1)c1ccccc1
inactive: NCI-H226 lung; 1 µM 93.9% | NCI-H226 lung; 10 µM 47% | NCI-H322M lung; 1 µM 88.1% | NCI-H322M lung; 10 µM 67% | HOP-62 NSCLC; 1 µM 82.5% | HOP-62 NSCLC; 10 µM 52.3% | NCI-H460 lung; 1 µM 130% | NCI-H460 lung; 10 µM 103% | HOP-92 NSCLC; 1 µM 22.2% | HOP-92 NSCLC; 10 µM 20.8% | NCI-H522 lung; 1 µM 92% | NCI-H522 lung; 10 µM 91.2% | A549/ATCC NSCLC; 1 µM 93.1% | A549/ATCC NSCLC; 10 µM 87.8% | 786-0 renal; 1 µM 97.2% | 786-0 renal; 10 µM 84.2% | COLO 205 colon; 1 µM 102% | COLO 205 colon; 10 µM 62.3% | DU-145 prostate; 1 µM 109% | DU-145 prostate; 10 µM 101% | MALME-3M melanoma; 1 µM 42.7% | MALME-3M melanoma; 10 µM 13.3% | MDA-MB-231 breast; 1 µM 11% | RXF 393 renal; 1 µM 104% | RXF 393 renal; 10 µM 93.8% | SF-268 CNS; 1 µM 96.5% | SF-268 CNS; 10 µM 72.6% | SF-295 CNS; 1 µM 103% | SF-295 CNS; 10 µM 94.7% | SF-539 CNS; 1 µM 87.9% | SF-539 CNS; 10 µM 78.4% | UACC-257 melanoma; 1 µM 91% | UACC-257 melanoma; 10 µM 96.1% | M14 melanoma; 1 µM 92.2% | M14 melanoma; 10 µM 65%
active: MDA-MB-231 breast; 10 µM -5.68%

c1n[nH]cc1-c1nc2ccc3[nH]ncc3c2c2c1CC1(CCOCC1)CC2
active: NCI-H522 lung; 10 µM unless noted 7.31% | RXF 393 renal; 10 µM unless noted -15.8%
inactive: NCI-H226 lung; 10 µM unless noted 27.3% | NCI-H322M lung; 10 µM unless noted 48.6% | HOP-62 NSCLC; 10 µM unless noted 55.5% | NCI-H460 lung; 10 µM unless noted 29.4% | HOP-92 NSCLC; 10 µM unless noted 70.7% | A549/ATCC NSCLC; 10 µM unless noted 44.7% | 786-0 renal; 10 µM unless noted 48.2% | COLO 205 colon; 10 µM unless noted 30.3% | DU-145 prostate; 10 µM unless noted 41.6% | K-562 leukemia 39.5% | MALME-3M melanoma; 10 µM unless noted 22.6% | MDA-MB-231 breast; 10 µM unless noted 59.4% | SF-268 CNS; 10 µM unless noted 34.4% | SF-295 CNS; 10 µM unless noted 65.8% | SF-539 CNS; 10 µM unless noted 26.6% | UACC-257 melanoma; 10 µM unless noted 53% | M14 melanoma; 10 µM unless noted 23.9%

Fc1ccccc1CNc1nc(SCCN2CCOCC2)nc2c1cnn2CC(Cl)c1ccc(Br)cc1 (configuration not stated)
active: 786-0 renal; 10 µM unless noted 8.8% | COLO 205 colon; 10 µM unless noted -9.47% | K-562 leukemia 3.13% | MALME-3M melanoma; 10 µM unless noted -15.7% | RXF 393 renal; 10 µM unless noted -13.9% | SF-295 CNS; 10 µM unless noted -3.31% | SF-539 CNS; 10 µM unless noted -3.45% | UACC-257 melanoma; 10 µM unless noted 8.02%
inactive: NCI-H226 lung; 10 µM unless noted 31.8% | NCI-H322M lung; 10 µM unless noted 75.2% | HOP-62 NSCLC; 10 µM unless noted 40% | NCI-H460 lung; 10 µM unless noted 17% | HOP-92 NSCLC; 10 µM unless noted 26% | NCI-H522 lung; 10 µM unless noted 58.1% | DU-145 prostate; 10 µM unless noted 60.5% | MDA-MB-231 breast; 10 µM unless noted 12.6% | SF-268 CNS; 10 µM unless noted 41.4% | M14 melanoma; 10 µM unless noted 29%

O=C1NC(=S)/C(=C/c2cn(-c3ccccc3)nc2-c2ccccc2)S1
inactive: NCI-H226 lung; 10 µM unless noted 34.1% | NCI-H322M lung; 10 µM unless noted 31.7% | HOP-62 NSCLC; 10 µM unless noted 72.6% | HOP-92 NSCLC; 10 µM unless noted 13.7% | A549/ATCC NSCLC; 10 µM unless noted 17.7% | 786-0 renal; 10 µM unless noted 20.8% | COLO 205 colon; 10 µM unless noted 33.2% | DU-145 prostate; 10 µM unless noted 34.4% | K-562 leukemia 22.2% | MALME-3M melanoma; 10 µM unless noted 10.4% | MDA-MB-231 breast; 10 µM unless noted 39.5% | SF-268 CNS; 10 µM unless noted 36.4% | SF-295 CNS; 10 µM unless noted 17% | SF-539 CNS; 10 µM unless noted 22.5% | M14 melanoma; 10 µM unless noted 25%
active: NCI-H460 lung; 10 µM unless noted 9.19% | NCI-H522 lung; 10 µM unless noted -9.92% | RXF 393 renal; 10 µM unless noted 9.95% | UACC-257 melanoma; 10 µM unless noted 6.05%

O=c1[nH]c2ccccc2cc1CSc1ccccc1Nc1nccc(-c2ccc3c(c2)OCO3)n1
inactive: NCI-H226 lung; 10 µM unless noted 49.7% | NCI-H322M lung; 10 µM unless noted 87.7% | HOP-62 NSCLC; 10 µM unless noted 40.6% | NCI-H460 lung; 10 µM unless noted 76.7% | HOP-92 NSCLC; 10 µM unless noted 71.7% | NCI-H522 lung; 10 µM unless noted 34.8% | A549/ATCC NSCLC; 10 µM unless noted 82.4% | 786-0 renal; 10 µM unless noted 64.7% | COLO 205 colon; 10 µM unless noted 84.9% | DU-145 prostate; 10 µM unless noted 85.1% | K-562 leukemia 87.6% | MALME-3M melanoma; 10 µM unless noted 80.2% | MDA-MB-231 breast; 10 µM unless noted 85.4% | RXF 393 renal; 10 µM unless noted 81.5% | SF-268 CNS; 10 µM unless noted 63.2% | SF-295 CNS; 10 µM unless noted 75.3% | SF-539 CNS; 10 µM unless noted 63.9% | UACC-257 melanoma; 10 µM unless noted 94.4% | M14 melanoma; 10 µM unless noted 89.3%

COc1ccc(NC(=O)CSc2nnc(-c3ccc(-c4nc5ccccc5[nH]4)cc3)o2)cc1
active: HOP-62 NSCLC; 10 µM unless noted -15.8% | NCI-H460 lung; 10 µM unless noted 0.884% | NCI-H522 lung; 10 µM unless noted 0.861% | 786-0 renal; 10 µM unless noted -33.8% | DU-145 prostate; 10 µM unless noted 5.8% | RXF 393 renal; 10 µM unless noted -54.4% | SF-539 CNS; 10 µM unless noted -86.6% | M14 melanoma; 10 µM unless noted 1.64%
inactive: NCI-H226 lung; 10 µM unless noted 20.3% | NCI-H322M lung; 10 µM unless noted 74.3% | HOP-92 NSCLC; 10 µM unless noted 10.8% | COLO 205 colon; 10 µM unless noted 49.2% | K-562 leukemia 22.2% | MALME-3M melanoma; 10 µM unless noted 10.2% | MDA-MB-231 breast; 10 µM unless noted 19.2% | SF-268 CNS; 10 µM unless noted 49.6% | SF-295 CNS; 10 µM unless noted 74.8% | UACC-257 melanoma; 10 µM unless noted 36.4%

COC(=O)c1cccc(Oc2ccc(NC(=O)Nc3cc(C(F)(F)F)ccc3F)cc2)c1
inactive: NCI-H226 lung; 10 µM unless noted 57.5% | NCI-H322M lung; 10 µM unless noted 91.1% | NCI-H460 lung; 10 µM unless noted 30.6% | HOP-92 NSCLC; 10 µM unless noted 40.7% | NCI-H522 lung; 10 µM unless noted 49.8% | A549/ATCC NSCLC; 10 µM unless noted 47% | 786-0 renal; 10 µM unless noted 47.3% | COLO 205 colon; 10 µM unless noted 88.2% | DU-145 prostate; 10 µM unless noted 78.8% | K-562 leukemia 59.5% | MALME-3M melanoma; 10 µM unless noted 77.7% | MDA-MB-231 breast; 10 µM unless noted 40% | RXF 393 renal; 10 µM unless noted 41.4% | SF-268 CNS; 10 µM unless noted 50.2% | SF-295 CNS; 10 µM unless noted 58.8% | SF-539 CNS; 10 µM unless noted 34.1% | UACC-257 melanoma; 10 µM unless noted 90.8%
active: HOP-62 NSCLC; 10 µM unless noted -8.81%
